Screening results deposited in PubChem by University of Kansas High Throughput Screening Laboratory.
The entries come from a sample that favours hits as a whole.
Pf apPOL inh: Pf-apPOL DNA polymerase inhibition; AID 1794808; inhibition, % at 10 µM; 210,000 tested, 0.25% active; Recombinant Pf-apPOL, molecular beacon fluorescence, 1.5 h
mHTT-CaM PPI inh: disrupts binding of mutant huntingtin to calmodulin; P42858; inhibition, % at 15 µM; AlphaScreen His-mHTT/GST-CaM binding, luminescence; AID 1671202; 190,000 tested, 3.6% active;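 also: 0% = both proteins with DMSO and 100% = one protein alone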
The depositor's hits bear a star; / = no result given. Rule as the data show it: active = inhibition above about 50%; inactive = the rest.

SMILES	Pf apPOL inh	mHTT-CaM PPI inh
CC(=O)N(C1=C(NC2CCCCC2)C(=O)c2ccccc2C1=O)c1ccc(F)c(F)c1	-6	48
CN(C)c1nc2ccc(OC(=O)COc3ccccc3)cc2s1	-8	-10
C=CCc1cccc(C=Nc2ccc(Br)cc2)c1O	-3	1
CC1(C)CC(=O)C2=C(C1)N=C1c3ccccc3C(=O)C1C2c1ccc(Br)cc1 (stereo unspecified)	-2	65*
COC(=O)c1cnc2nc(C)ccc2c1Nc1cccc(Cl)c1	-5	11
CC(=O)Nc1ccccc1/C=C/c1ccc2cccc(O)c2n1	4	26
CN(C)CCNc1ncnc2c1CCC2	-1	-7
N#CSC(CS(=O)(=O)c1cccc([N+](=O)[O-])c1)c1ccccc1 (stereo unspecified)	-7	94*
Cc1cc(NC(=O)c2noc3c2CCCCC3)nn1Cc1ccc(Cl)cc1	-4	-8
O=C(NCCc1ccccc1Cl)c1cc(S(=O)(=O)N2CCc3ccccc32)ccc1F	-4	1
CCC(=O)N1CCc2c(c(C(=O)NCc3ccc(F)cc3)nn2C)C1	-6	18
CC(=O)c1cccc(NS(=O)(=O)c2ccc(F)cc2)c1	-6	4
COc1ccccc1N1CCN(CC(O)COc2cccc3ccccc23)CC1 (stereo unspecified)	-7	23
O=C(Cc1ccccc1)Nc1ccc(N2CCCC2)cc1	-10	92*
COC(=O)CNC(=O)N1CC2CCCN2c2ccccc21 (stereo unspecified)	0	8
COc1ccc(C2=CC(c3ccccc3)SC(N)=N2)cc1 (stereo unspecified)	/	11
CCOC(=O)Oc1c(Cl)cc2oc(=O)sc2c1Br	0	54*
O=C(O)C1CSC(c2ccc(Cl)c(Cl)c2)N1 (stereo unspecified)	4	2
COCCN=C1Nc2ccccc2NC12CCCN(C(=O)c1n[nH]c3c1CCCC3)C2 (stereo unspecified)	-2	-2
Cc1cc(C=O)c(C)n1-c1ccc(F)c(Cl)c1	-7	13
COc1ccccc1NC(=O)c1c(NCc2cccc(F)c2)sc2c1CCC2	-17	63*
Cc1nc(C(=O)NCCc2ccccn2)c(C)n1C1CCN(S(C)(=O)=O)CC1	-7	10
COc1ccc2nc(NC3=NC(c4ccccc4)CC(=O)N3)nc(C)c2c1 (stereo unspecified)	60*	54*
O=C1NC(=O)N(Cc2ccc(F)cc2)C(=O)/C1=C\c1cc2c(cc1[N+](=O)[O-])OCO2	3	67*
CCN(CC)C1=C(n2nnc3ccccc32)C(=O)c2ccccc2C1=O	-6	27
SMILES	Pf apPOL inh	mHTT-CaM PPI inh
Cc1ccc(C(=O)N2CCC(CCOc3ccccc3)CC2)s1	-2	-23
Oc1ccc(C2=Nn3c(nnc3-c3cccc(F)c3)SC2)cc1O	-1	39
CCCOc1nccnc1NC1CCN(C(=O)c2cccn2C)CC1	-4	18
Cc1cc(C2C(C#N)=C(N)N(c3cccc(C(F)(F)F)c3)C3=C2C(=O)CCC3)c(C)s1 (stereo unspecified)	-2	61*
COc1ccccc1N1CCN(CC(O)COCc2ccc3c(c2)OCO3)CC1 (stereo unspecified)	-1	3
COc1cc([N+](=O)[O-])cc2c1NC(c1ccc(Br)cc1)C1CC=CC21 (stereo unspecified)	-1	33
COc1ccc(-c2c3c(=O)n(C)c(=O)n(C)c3cn2-c2ccc(C)cc2C)cc1	-4	15
CC(=O)C1=C(C)NC(SCC(=O)c2ccc([N+](=O)[O-])cc2)=C(C#N)C1c1ccco1 (stereo unspecified)	38	69*
Cc1ccc(NC(=O)COc2cc(C)nc(N3CCCC(C)C3)n2)c(C)c1 (stereo unspecified)	-3	4
CCOc1ccccc1N1C(=O)C2CC(C)=C(C)CC2C1=O (stereo unspecified)	1	0
O=C1c2ccccc2C(=O)c2c1oc1c3c(ccc21)OCN(Cc1ccco1)C3	-5	93*
Cc1ccc(N2CCN(C(=O)CC(C)(C)C)C(C)C2=O)c(C)c1 (stereo unspecified)	-3	-6
COc1ccccc1Oc1c(C)oc2c(CN3CCCCC3)c(O)ccc2c1=O	-2	-2
COc1cc(C2C3=C(CCCC3=O)NC3=C2C(=O)c2ccccc23)ccc1O (stereo unspecified)	-16	22
Cn1c(=O)c2ccnn2c2ccc(C(=O)NCc3ccccc3)cc21	3	-2
CCOc1ccc(CNC(=O)c2cccc(C3CCCN(C(=O)NC(C)C)C3)c2)cc1 (stereo unspecified)	-3	14
N#CC1=C2N=C(N)c3c(sc4c3CCCCC4)N2C2=C(C(=O)CCC2)C1c1cccnc1 (stereo unspecified)	-6	61*
COc1ccc(Nc2nc(-c3ccc(F)cc3F)cs2)cc1	-2	4
O=C(c1csc(Nc2ccccc2)n1)N1CCN(c2ccccc2F)CC1	-3	80*
COc1ccc(Cl)cc1S(=O)(=O)N1CCCC(C)(C(=O)NCc2ccccc2)C1 (stereo unspecified)	-2	95*
